The campaign covered roughly 5,500 compounds. About 2,000 (36%) were called active. About 18% were inconclusive and are not listed. Cut-off read from the data, not from the text of the source: active = normalized growth mostly below about 0.91 (no sharp cut-off); inconclusive = no clear call, values can overlap the other calls; inactive = mostly above about 0.92. The list shows a part of the results.
Assay: chemical genetic growth profiling, strain panel (AID 1159580);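 note: tested at 20 µM; growth read once vehicle control cultures reached saturation at 30 °C; 1 = growth at the plate median or of vehicle wells; lower values mean less growth of the strain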
Details: S. cerevisiae deletion strains, growth OD

Measured: normalized growth

OC[C@H]1O[C@H](OCCCc2ccc(O)cc2)[C@H](O)[C@@H](O)[C@@H]1O
inactive: locus YHR030C, strain SLT2, hits give low values 0.97 | locus YHR079C, strain IRE1, hits give low values 0.993 | locus YJL095W, strain BCK1, hits give low values 1 | locus YJR066W, strain TOR1, hits give low values 0.93 | locus YLR113W, strain HOG1, hits give low values 0.979 | locus YNL183C, strain NPR1, hits give low values 0.933 | locus YOR231W, strain MKK1, hits give low values 0.975 | locus YPL256C, strain CLN2, hits give low values 0.968
